Screening data deposited in PubChem by several laboratories.
Compounds with a hit are over-represented: about 12% of the library has one in this group of screens.
Lmaj promast: inhibitors of Leishmania major promastigote growth | Leishmania major promastigotes, resazurin fluorescence viability | inhibition, % at 10 µM | 200,000 tested, 9% active; in the data active = inhibition above about 50%;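 note: promastigotes grown with compound for 44 hours at 28 °C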
ROMK mod: modulates human ROMK potassium channel activity; P48048; Tet-inducible ROMK, thallium flux fluorescence; actives lie on both sides; B-score at 10 µM; 130,000 tested, 2% active; AID 1918;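 active = signal ratio slope over the read window, or its plate-corrected B-score, at least 3 SD from the plate mean, either direction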;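 note: B-score of the F/F0 ratio slope over 7 to 12 s after thallium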
WT yeast gro inh: growth inhibition of WT yeast, mitochondrial fusion screen | inhibition, % at 10 µM | 190,000 tested, 2.1% active | mitochondrial fusion phenotypic screen, WT strain | AID 1362; in the data active = inhibition above about 58%; tested in S. cerevisiae
Calpain2 inh: blocks pig calpain II enzyme activity; 220,000 tested, 0.37% active; purified calpain II, fluorogenic peptide substrate, 30 min; inhibition, % at 16 µM;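 active = inhibition above about 50%, limit read from the data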
KCC2 mod: modulates chloride dependent transport by human KCC2; Q9H2X9; KCC2 cells, thallium flux FluoZin-2 fluorescence; B-score of Tl+ flux slope (higher = more flux/activation; lower = inhibition) at 10 µM; 190,000 tested, 2.2% active;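 active = thallium flux slope and its plate-corrected score both differing from the plate sample mean at a set confidence after two filtering rounds, in either direction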;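 note: slope of fluorescence scaled to starting intensity during 10 to 20 s after thallium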
KCC2 sec1: KCC2 (human) modulation, secondary assay. HEK293-KCC2, thallium flux, FluoZin2 fluorescence; stronger effect = higher value. 3,700 tested, 15% active. normalised thallium flux (F/F0 slope) at 10 µM. shares compounds with KCC2 mod. AID 1713;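 active = thallium flux slope above the same plate's solvent-only control mean plus 3 SD; inconclusive = the two replicate wells disagree; inactive = no significant difference from solvent-only control wells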
KCC2 bumet counter: bumetanide-insensitive thallium flux in KCC2 cells with ouabain, counter-screen | shares compounds with KCC2 mod | HEK293-KCC2 + bumetanide/ouabain, thallium flux FluoZin2; stronger effect = higher value | normalized thallium flux at 10 µM | 3,700 tested, 49% active;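 active = thallium entry rate above the same plate's blocked-transporter control wells by more than 3 SD; inconclusive = the two repeat wells disagree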;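 note: raw slope of fluorescence over initial fluorescence between 10 and 20 s after thallium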
KCC2 secondary2: KCC2 (human) modulation, second secondary assay; shares compounds with KCC2 mod; HEK293-KCC2, thallium flux FluoZin2 fluorescence; actives lie on both sides; F/F0 rise rate, 10–20 s post-thallium; normalized thallium flux at 10 µM; 3,700 tested, 23% active; AID 1715;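 active = thallium flux slope more than 3 SD above or below the plate's solvent-only control mean, mostly below; inconclusive = the two repeat wells disagreed; inactive = no significant shift from solvent-only controls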
HEK counter1: parental HEK flux effect, counter-screen; HEK293 parental cells, thallium flux FluoZin2, ouabain; baseline-ratio fluorescence slope, 10–20 s after thallium; thallium flux rate (normalised fluorescence) at 10 µM; 3,700 tested, 46% active; shares compounds with KCC2 mod;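 active = thallium flux rate significantly above the same plate's solvent-only control wells, beyond their mean plus 3 SD; inconclusive = the two replicate wells gave conflicting results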
KCC2 ouabain: confirmation of human KCC2 modulators with ouabain | 3,700 tested, 48% active | raw Tl+ flux slope (below DMSO = inhibition, above = activation) at 10 µM | HEK293-KCC2, thallium flux FluoZin2 fluorescence; bidirectional: low = inhibitor, high = activator | shares compounds with KCC2 mod;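 active = thallium flux slope beyond 3 SD from same-plate DMSO control mean in most replicates, usually higher, sometimes lower; inconclusive = repeat tests gave conflicting results; inactive = no significant difference from controls in most replicates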;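 note: slope of initial-normalized fluorescence between seconds 10 and 20 after thallium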
HEK293 Tl flux2: acts in parental HEK cells, second KCC2 counter-screen; shares compounds with KCC2 mod; HEK293 parental, thallium flux FluoZin-2 fluorescence slope; thallium flux slope at 10 µM; 3,700 tested, 33% active;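 active = thallium flux slope above the same plate's solvent-control mean plus 3 SD in both duplicate wells; inconclusive = duplicate wells that disagreed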;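 note: run without ouabain in cells lacking the KCC2 cotransporter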
A number is an active result; n = inactive; u = inconclusive; x = not tested or not shown.

SMILES | Lmaj promast | ROMK mod | WT yeast gro inh | Calpain2 inh | KCC2 mod | KCC2 sec1 | KCC2 bumet counter | KCC2 secondary2 | HEK counter1 | KCC2 ouabain | HEK293 Tl flux2
COc1cccc(CNC(=O)CSc2ccc(-c3cccs3)nn2)c1 | n | n | n | n | -3.17 | n | n | u | n | n | n
Cc1cc(C)n(-c2nc3c(c(=O)n(Cc4ccc(Cl)c(Cl)c4)c(=O)n3C)n2C)n1 | n | x | x | x | n | x | x | x | x | x | x
C/C(N)=C(/C#N)C(=O)CSc1cc(C)c2cc(C)cc(C)c2n1 | n | n | n | n | 4.1 | n | n | n | u | n | n
Cn1c(=NC(=O)COc2ccccc2)sc2cccc(F)c21 | x | n | x | n | n | x | x | x | x | x | x
COc1ccccc1NC(=O)C1CCC(CNc2c(N3CCCCC3)c(=O)c2=O)CC1 (configuration not stated) | x | n | x | n | n | x | x | x | x | x | x
CCSc1nnc(NC(=O)CSc2nccn2-c2cccc(C)c2C)s1 | n | n | n | n | 3.13 | n | 0.016 | n | 0.015 | n | 0.0181
CCOc1ccc(Nc2nc(NCCN3CCOCC3)nc(OC)n2)cc1 | n | n | n | n | x | n | u | n | n | n | n
CCOc1cccc2sc(NC(=O)c3ccc(Br)s3)nc12 | n | x | n | n | 31.5 | u | 0.0565 | 0.0489 | 0.0338 | 0.0377 | 0.0315
O=C(O)CCc1ccc(-c2ccc(F)cc2)n1CCC(=O)O | n | n | n | n | 3.2 | n | u | n | n | n | n
Oc1ccccc1/C=N/NC(=S)NC1CC2CC1C1C=CCC21 (configuration not stated) | x | x | x | n | 15.5 | n | 0.014 | n | 0.0131 | 0.0316 | u
Nc1c(C(=O)O)sc2nc3c(cc12)CCCC3 | x | n | x | n | n | x | x | x | x | x | x
COc1ccc(-n2cnnc2SCC(=O)Nc2cc(S(=O)(=O)N3CCCCC3)ccc2C)cc1 | 67 | x | n | n | -4.4 | n | n | 0.026 | n | 0.014 | n
C(=N\N1CCN(Cc2ccccc2)CC1)/c1ccc(-c2ccccc2)cc1 | n | x | n | n | n | x | x | x | x | x | x
COc1ccc(C2=NOC(CNC(=O)c3ccccc3Br)C2)c(OC)c1 (configuration not stated) | x | x | x | n | n | x | x | x | x | x | x
Cc1cc(CC(C)C)n(-c2nc3ccccc3c(=O)n2OCc2ccccc2)n1 | n | x | 65 | n | 5.1 | n | 0.023 | n | 0.011 | 0.052 | 0.012
CC1CCN(c2c(NCC3CCC(C(=O)NCCc4ccccc4)CC3)c(=O)c2=O)CC1 (configuration not stated) | n | n | n | n | -4.7 | n | n | u | n | n | n
O=C(Nc1nc2c(s1)CN(Cc1ccccc1)CC2)c1cccc(S(=O)(=O)N2CCc3ccccc32)c1 | 62 | x | n | n | 3.4 | 0.0045 | 0.0015 | 0.021 | 0.0051 | 0.013 | 0.0079
CCC1CCCCN1C(=S)NC(=O)c1ccc(F)c(S(=O)(=O)N2CCOCC2)c1 (configuration not stated) | n | x | n | n | 3.2 | u | 0.019 | n | 0.01 | 0.029 | u
CC1N(C)c2cccc3cccc(c23)N1C | n | n | n | n | n | x | x | x | x | x | x
COC(=O)c1ccc2nc(Nc3nc4c(F)cc(F)cc4s3)sc2c1 | 51.5 | n | n | n | 9.22 | n | 0.0191 | 0.0407 | 0.0159 | 0.0282 | 0.0214
COc1cccc(NC(=S)NN=C2CCCCCC2)c1 | n | n | n | n | 39 | 0.0185 | 0.0996 | u | 0.0409 | 0.0499 | 0.0174
NS(=O)(=O)c1cccc(-n2cnnn2)c1 | x | x | x | n | n | x | x | x | x | x | x
CC(C)Nc1nnc(SCC(=O)NCc2ccc3c(c2)OCO3)s1 | n | n | n | n | n | x | x | x | x | x | x
Cc1csc(NC(=O)CSc2ccc(-c3ccccn3)nn2)n1 | n | n | n | n | -4.86 | n | n | 0.0232 | u | 0.012 | n
Nc1nonc1C(=O)NCCN=Cc1ccccc1O | n | x | n | n | -4.6 | u | u | n | n | n | n
SMILES | Lmaj promast | ROMK mod | WT yeast gro inh | Calpain2 inh | KCC2 mod | KCC2 sec1 | KCC2 bumet counter | KCC2 secondary2 | HEK counter1 | KCC2 ouabain | HEK293 Tl flux2
O=C(c1ccc(F)cc1)N(C(=O)c1ccc(F)cc1)c1ncccn1 | n | n | n | n | n | x | x | x | x | x | x
Cn1c(SCc2ccccc2Cl)nc2ccccc21 | n | n | n | n | -4.3 | u | u | 0.024 | n | 0.014 | n
Nc1nc(SCC(=O)N2CCCCCC2)[nH]c(=O)c1NC(=O)c1ccco1 | n | x | n | n | n | x | x | x | x | x | x
COC(=O)C(NS(C)(=O)=O)(c1c(C)[nH]c2ccccc12)C(F)(F)F (configuration not stated) | n | n | n | n | -4.4 | n | u | n | n | n | n
COc1cccc(/C=c2\s/c(=C/C(=O)c3ccc(C)cc3)[nH]c2=O)c1OC | n | x | n | n | 4.67 | n | u | n | 0.0113 | 0.0261 | u
CC(=O)c1cccc(NC(=O)Nc2ccc(C(=O)N3CCOCC3)cc2)c1 | n | n | n | n | -3.1 | n | n | n | n | n | n
COc1cccc(C(=O)C2CCCN(Cc3cn(C)nc3-c3ccccc3)C2)c1 (configuration not stated) | n | n | n | n | n | x | x | x | x | x | x
Cc1nc(C(=O)NNC(=O)c2ccc(Cl)cc2)cs1 | x | n | x | n | 9.89 | u | 0.0254 | n | 0.0123 | n | u
Cc1cccc(N(CC(=O)NCc2ccco2)C(=O)CCC(=O)Nc2ccccn2)c1 | n | n | n | n | n | x | x | x | x | x | x
O=C(NCC1CCCO1)NC12CC3CC(CC(C3)C1)C2 (configuration not stated) | n | x | n | n | n | x | x | x | x | x | x
CCN(CC)S(=O)(=O)c1cccc(-c2nnc(SC(C)C(=O)NCCC3=CCCCC3)o2)c1 (configuration not stated) | n | n | n | n | -2.43 | n | n | n | n | n | n
c1ccc(CSc2nnc(-c3ccco3)n2Cc2ccco2)cc1 | n | n | n | n | x | n | u | 0.0255 | 0.00507 | 0.0142 | 0.00863
O=C(NNC(=O)c1cccnc1)Nc1cccc(Cl)c1Cl | n | x | n | n | n | x | x | x | x | x | x
CCOC(=O)C1CCN(C(=O)c2cccnc2Oc2ccccc2)CC1 | x | n | x | n | n | x | x | x | x | x | x
NC(=S)NNC(=O)c1cccc(Cl)c1 | x | n | x | n | 5.63 | u | u | n | 0.0101 | n | u
CC(C)OCCCn1c(=S)[nH]c2ccc(N3CCOCC3)cc2c1=O | n | n | n | n | n | x | x | x | x | x | x
O=C(O)CCSc1ncnc2sc(-c3ccccc3)cc12 | x | x | x | n | 51 | u | 0.056 | 0.043 | 0.056 | 0.055 | 0.033
CC(C)C(=O)Nc1cc(C(F)(F)F)ccc1N1CCOCC1 | n | x | n | n | n | x | x | x | x | x | x
